The text below walks through data of PubChem BioAssay.

A number with no mark means an inactive call. For some of these results: Measured potencies and affinities stand elsewhere. Activity calls are given as the source filed them. Unless noted, no rule for the calls is given here.

Test [1] can be described thus: antimalarial activity against Dd2 strain (AID 2302;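 active = growth inhibition above 50% at the single 2 µM test dose, taken to imply half-maximal potency below 2 µM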;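 also: 0% = DMSO untreated growth and 100% = chloroquine plus artemisinin killed control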). The following applies: P. falciparum Dd2 in RBCs, LDH growth readout, 72 h; at 2 µM; stronger effect = higher value.
Test [2] is described as follows: HepG2 cytotoxicity, primary screen, cytotoxicity control for P. falciparum antimalarial project, cell-based, ATP luminescence (AID 2303;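 active = inhibition above 50%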;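 also: 0% = DMSO wells and 100% = digitonin-killed cells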). The following applies: HepG2 viability, 24-48 h, at 10 µM, stronger effect = higher value.
The target in test [3] is L-lactate dehydrogenase (Plasmodium falciparum (isolate CDC / Honduras)) (UniProt Q27743). Briefly: PfLDH activity inhibition – cell lysate, 3D7 strain, counter-screen for P. falciparum growth inhibition project (AID 2304).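 Also: 0% = vehicle and 100% = reference inhibitor.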 The settings on record: P. falciparum 3D7 crude extract, LDH APAD/NBT absorbance; at 2 µM; stronger effect = higher value. (A counterscreen serves to expose hits that act by an unwanted route or on another target.)
Sequence of L-lactate dehydrogenase (Plasmodium falciparum (isolate CDC / Honduras)) (Q27743 whole entry, looked up): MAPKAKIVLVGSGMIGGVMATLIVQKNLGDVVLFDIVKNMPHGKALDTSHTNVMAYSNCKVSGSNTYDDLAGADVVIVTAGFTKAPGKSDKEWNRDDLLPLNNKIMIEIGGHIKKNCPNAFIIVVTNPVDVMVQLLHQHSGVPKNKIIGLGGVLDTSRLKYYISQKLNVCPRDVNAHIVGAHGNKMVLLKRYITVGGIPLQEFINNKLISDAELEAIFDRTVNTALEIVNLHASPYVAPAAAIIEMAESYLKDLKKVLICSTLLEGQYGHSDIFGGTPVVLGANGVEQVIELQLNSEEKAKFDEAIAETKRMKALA

A short description of test [4]: inhibition of 3D7 malaria parasite growth – strain 3D7 (AID 2306).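 Also: 0% = DMSO wells and 100% = chloroquine plus artemisinin control wells.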 The following applies: P. falciparum 3D7 erythrocytic growth, LDH absorbance, 72 h; at 2 µM; stronger effect = higher value.
For test [5], the target named is Calcium-dependent protein kinase 1 (Plasmodium falciparum (isolate 3D7)) (UniProt P62344). As to the kind of experiment: PfCDPK1 kinase inhibitors, biochemical, TCAMS library (AID 1159585; cut-off not given, nearly all actives have IC50 up to about 0.98 µM;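 also: inhibitors leave more ATP so luminescence rises with inhibition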). The following applies: recombinant PfCDPK1, Kinase-Glo ATP depletion luminescence. In general terms: Kinase-Glo reads ATP consumption through a luciferase reaction.
Sequence of Calcium-dependent protein kinase 1 (Plasmodium falciparum (isolate 3D7)) (P62344 whole entry, looked up): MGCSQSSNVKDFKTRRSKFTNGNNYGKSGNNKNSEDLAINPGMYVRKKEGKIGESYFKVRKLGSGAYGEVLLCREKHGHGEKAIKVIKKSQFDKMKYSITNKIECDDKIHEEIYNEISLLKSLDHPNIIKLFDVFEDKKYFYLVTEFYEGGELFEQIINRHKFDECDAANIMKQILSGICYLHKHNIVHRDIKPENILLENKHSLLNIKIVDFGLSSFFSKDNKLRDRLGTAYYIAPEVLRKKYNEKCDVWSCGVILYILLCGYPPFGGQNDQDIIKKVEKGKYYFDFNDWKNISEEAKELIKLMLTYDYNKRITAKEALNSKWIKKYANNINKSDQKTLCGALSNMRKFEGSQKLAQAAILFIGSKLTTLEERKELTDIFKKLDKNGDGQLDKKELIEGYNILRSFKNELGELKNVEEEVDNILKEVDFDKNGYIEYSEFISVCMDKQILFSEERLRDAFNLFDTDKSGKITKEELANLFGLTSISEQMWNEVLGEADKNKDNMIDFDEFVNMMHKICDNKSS
Test [6] deals with Plasmodium falciparum protein kinase 6 (PK6, PF3D7_1337100) (UniProt Q8IDW1). As to the kind of experiment: PfPK6 kinase inhibitors, biochemical, TCAMS library (AID 1159586). The following applies: recombinant PfPK6, Kinase-Glo ATP depletion luminescence.
Sequence of Plasmodium falciparum protein kinase 6 (PK6, PF3D7_1337100) (Q8IDW1 1-305): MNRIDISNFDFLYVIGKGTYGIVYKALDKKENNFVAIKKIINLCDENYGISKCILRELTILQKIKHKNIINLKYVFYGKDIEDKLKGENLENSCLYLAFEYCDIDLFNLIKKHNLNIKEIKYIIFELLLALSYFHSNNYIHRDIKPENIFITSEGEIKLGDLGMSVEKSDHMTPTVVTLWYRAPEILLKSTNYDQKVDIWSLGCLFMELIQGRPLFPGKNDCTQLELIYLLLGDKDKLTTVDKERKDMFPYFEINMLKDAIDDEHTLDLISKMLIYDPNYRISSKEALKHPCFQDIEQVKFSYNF
Test [7] deals with Protein kinase 7 (PK7), Plasmodium falciparum 3D7 (PF3D7_0213400) (UniProt Q7YTF7). Briefly: inhibition of Plasmodium PK7 catalytic activity – biochemical, TCAMS antimalarial set, Kinase-Glo luminescence (AID 1159587). The following applies: recombinant PfPK7, Kinase-Glo ATP depletion luminescence.
Sequence of Protein kinase 7 (PK7), Plasmodium falciparum 3D7 (PF3D7_0213400) (Q7YTF7 1-343): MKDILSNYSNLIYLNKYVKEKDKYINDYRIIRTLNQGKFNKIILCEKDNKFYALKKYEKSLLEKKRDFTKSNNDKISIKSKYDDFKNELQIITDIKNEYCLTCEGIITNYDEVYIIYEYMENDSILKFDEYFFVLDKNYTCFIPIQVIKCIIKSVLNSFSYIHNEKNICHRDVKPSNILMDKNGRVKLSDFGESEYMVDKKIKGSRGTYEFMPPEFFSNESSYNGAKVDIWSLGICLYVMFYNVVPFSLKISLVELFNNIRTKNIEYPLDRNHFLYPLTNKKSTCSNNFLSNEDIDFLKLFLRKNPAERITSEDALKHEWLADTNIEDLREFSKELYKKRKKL
In test [8] the target is Calcium-dependent protein kinase 4 (Plasmodium falciparum (isolate 3D7)) (UniProt Q8IBS5). Briefly: PfCDPK4 kinase inhibitors, biochemical, TCAMS library (AID 1159588; cut-off not given, nearly all actives have IC50 up to about 0.91 µM). The settings on record: recombinant PfCDPK4, Kinase-Glo ATP depletion luminescence.
Sequence of Calcium-dependent protein kinase 4 (Plasmodium falciparum (isolate 3D7)) (Q8IBS5 whole entry, looked up): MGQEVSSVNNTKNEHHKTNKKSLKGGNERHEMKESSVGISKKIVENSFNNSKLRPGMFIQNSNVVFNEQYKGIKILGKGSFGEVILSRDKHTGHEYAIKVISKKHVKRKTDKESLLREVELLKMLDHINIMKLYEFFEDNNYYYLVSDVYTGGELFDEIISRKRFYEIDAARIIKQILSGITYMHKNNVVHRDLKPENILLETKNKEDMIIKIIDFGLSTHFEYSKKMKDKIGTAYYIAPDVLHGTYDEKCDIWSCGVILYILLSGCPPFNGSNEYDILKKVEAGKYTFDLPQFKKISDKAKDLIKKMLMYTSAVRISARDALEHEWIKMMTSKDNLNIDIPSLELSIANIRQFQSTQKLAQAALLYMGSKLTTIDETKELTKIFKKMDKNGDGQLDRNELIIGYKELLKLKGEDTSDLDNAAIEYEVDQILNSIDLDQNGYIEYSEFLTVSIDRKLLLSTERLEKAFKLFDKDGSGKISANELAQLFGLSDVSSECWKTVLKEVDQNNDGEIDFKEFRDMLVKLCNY

Consider `CCN1CCCC1CN(Cc1ccc(-c2ccc(C(F)(F)F)cc2)cc1)C(=O)Cn1c(CCc2cccc(F)c2F)nc(=O)c2ccccc21` (stereo not given), for which the results for the growth inhibition in test [1] and in test [4] were 51% (active) and 94% (active), respectively. Moreover, the inhibition (as a rule, the change of the read-out against control, counted positive when it falls) in test [2] was 40%; in test [3], 2%. The outcome in test [5], in test [6], in test [7] and in test [8] was inactive.
As for `O=C(CCc1cnc[nH]1)Nc1cccc(-c2ccc(-c3nc4ccc(F)cc4[nH]3)cc2)c1`, the growth inhibition in test [1] was 79% (active); in test [4], 101% (active). Further, the inhibition in test [2] is 18%; in test [3] it was -1%. For the same compound, the result in test [5], in test [6], in test [7] and in test [8] was inactive.
Turning to `COc1ccc2nccc([C@@H](O)CN3CC[C@H](NCc4cnc5c(c4)NC(=O)CS5)[C@H](F)C3)c2c1`, the growth inhibition in test [1] and in test [4] was 90% (active) in each case. Also, the inhibition in test [2] is -4%; in test [3] it was -2%. Besides, the outcome in test [5], in test [6], in test [7] and in test [8] was inactive.
Take `CC(C)COc1ccc(Cl)cc1Cc1ccc(-c2nc3ccc(Cl)cc3[nH]2)o1`: the growth inhibition is 96% (active) in test [1] and 97% (active) in test [4]. For the same compound, the inhibition in test [2] was 19%; in test [3], -1%. For the same compound, the outcome in test [5], in test [6], in test [7] and in test [8] was inactive.
Take `COc1cccc(OC2CCN(C(=O)c3cc(C(C)(C)C)nn3Cc3ccccc3)CC2)c1`: the growth inhibition was 98% (active) in test [1] and 102% (active) in test [4]. The inhibition in test [2] and in test [3] was 3% throughout. Further, the result in test [5], in test [6], in test [7] and in test [8] was inactive.
With `CC(C)CN(C)c1ncnc2c1nc(-c1cncc(C#N)c1)n2CCNCc1ccccc1`, the growth inhibition in test [1] was 2%; in test [4] it was 86% (active). The figures for the inhibition in test [2] and in test [3] were 4% and 0%, respectively. Further, the outcome in test [5], in test [6], in test [7] and in test [8] was inactive.
`Cc1ccc(NS(=O)(=O)c2ccc(C(C)N3CCC(N4CCCCC4)CC3)cc2)cc1C` (stereo not given): the growth inhibition in test [1] is 82% (active); in test [4] it was 97% (active). Further, the inhibition in test [2] was 66% (active); in test [3] it was -2%. Besides, the result in test [5], in test [6], in test [7] and in test [8] was inactive.
Regarding `CCSc1ccc(C)cc1CON1C(N)=NC(N)=NC1(C)C`, the results for the growth inhibition in test [1] and in test [4] were 96% (active) and 94% (active), respectively. The inhibition is 66% (active) in test [2] and 0% in test [3]. Moreover, the outcome in test [5], in test [6], in test [7] and in test [8] was inactive.
For the compound `CC(C)c1ccc(CN2CCC(CNC(=O)c3cc(-c4cccc(F)c4)cs3)C2)cc1` (stereo not given), the results for the growth inhibition in test [1] and in test [4] were 46% and 100% (active), respectively. For the same compound, the inhibition was 59% (active) in test [2] and 5% in test [3]. Besides, the result in test [5], in test [6], in test [7] and in test [8] was inactive.
For `CCN1C(=O)C(CC(=O)Nc2cccc(Cl)c2)N(Cc2ccc(OC)c(OC)c2)C1=S` (stereo not given), the growth inhibition in test [1] is 68% (active); in test [4] it was 100% (active). Moreover, the inhibition was 13% in test [2] and -8% in test [3]. Also, the outcome in test [5], in test [6], in test [7] and in test [8] was inactive.
As for `COc1ccc(C2N=C(N)N=C(N)N2c2ccc(Cl)cc2)cc1OC` (stereo not given), the growth inhibition in test [1] was 4%; in test [4], 85% (active). For the same compound, the results for the inhibition in test [2] and in test [3] were 4% and -1%, respectively. The outcome in test [5], in test [6], in test [7] and in test [8] was inactive.
Turning to `Cc1ccc(S(=O)(=O)N(C)c2ccccc2C(=O)Nc2ccccc2Oc2ccccc2)cc1`, the growth inhibition was 90% (active) in test [1] and 98% (active) in test [4]. In addition, the inhibition in test [2] is 5%; in test [3] it was 3%. The outcome in test [5], in test [6], in test [7] and in test [8] was inactive.
As for `CCCNC(=O)c1cncc(-c2cccc(CNC3Cc4ccccc4C3)c2)c1`, the results for the growth inhibition in test [1] and in test [4] were 2% and 100% (active), respectively. In addition, the values for the inhibition in test [2] and in test [3] were -2% and -3%, respectively. Besides, the result in test [5], in test [6], in test [7] and in test [8] was inactive.
As for `Cc1c(CNCCN2CCCCC2)c(C(=O)O)c(C)n1Cc1ccc(Cl)cc1`, the growth inhibition in test [1] is 93% (active); in test [4], 97% (active). The inhibition in test [2] is 4%; in test [3], -6%. Besides, the outcome in test [5], in test [6], in test [7] and in test [8] was inactive.
Consider `CCC[C@@H]([C@@H](Cc1ccc(C)s1)C(=O)N[C@@H](CNC(C)=O)C(=O)Nc1nccs1)N(O)C=O`, for which the results for the growth inhibition in test [1] and in test [4] were 96% (active) and 97% (active), respectively. Further, the inhibition in test [2] is -1%; in test [3], 2%. Further, the result in test [5], in test [6], in test [7] and in test [8] was inactive.
Take `CCOc1ccc(C(C)NC(=O)c2ccc(OC)c(Br)c2)cc1OCC` (stereo not given): the growth inhibition in test [1] and in test [4] was 100% (active) in each case. Besides, the results for the inhibition in test [2] and in test [3] were 9% and 2%, respectively. The outcome in test [5], in test [6], in test [7] and in test [8] was inactive.
For `CCCCCCN1CCC(NCc2ccc(C)cc2)CC1`, the growth inhibition in test [1] was 4%; in test [4], 93% (active). Further, the figures for the inhibition in test [2] and in test [3] were 16% and -1%, respectively. Moreover, the outcome in test [5], in test [6], in test [7] and in test [8] was inactive.
Consider `Cc1cc(NC(=O)N=C(N)N)ccc1Cl`, for which the growth inhibition is 15% in test [1] and 100% (active) in test [4]. Moreover, the figures for the inhibition in test [2] and in test [3] were 11% and 2%, respectively. The outcome in test [5], in test [6], in test [7] and in test [8] was inactive.
For `Cc1cccc2[nH]c(-c3cccc(-c4cccc(NC(=O)Nc5ccccc5)c4)c3)nc12`, the growth inhibition was 64% (active) in test [1] and 101% (active) in test [4]. For the same compound, the inhibition in test [2] was 8%; in test [3], -6%. The result in test [5], in test [6], in test [7] and in test [8] was inactive.
Turning to `COc1ccc(NC(=O)Nc2ccc(-c3ccc(-c4nc5c(C)cccc5[nH]4)s3)cc2)cc1`, the growth inhibition is 96% (active) in test [1] and 100% (active) in test [4]. For the same compound, the figures for the inhibition in test [2] and in test [3] were 74% (active) and 3%, respectively. Besides, the outcome in test [5], in test [6], in test [7] and in test [8] was inactive.
